{"source": "ChEMBL document CHEMBL1201862", "about": "“PubChem BioAssay data set” (2004)", "note": "Where “and” joins values, the source holds several entries; their conditions need not be identical. Equal entries are not always repeated."}
{"assay": "A High Throughput Confirmatory Assay used to Identify Novel Compounds that Inhibit Mycobacterium Tuberculosis in the absence of Glycerol using Purified and Synthesized Compounds (8).; call rule not given here", "type": "functional"}
{"compound": "O=C(c1ccc(CNc2c(N3CCCC3)c(=O)c2=O)cc1)N1CC=C(c2ccccc2)CC1", "IC90": "> 100 µM (active) and > 47.2 µM (active)"}
{"compound": "O=C(NCCc1ccc(Cl)cc1)c1ccc(CNc2c(N3CCOCC3)c(=O)c2=O)cc1", "IC90": "> 100 µM (active)"}
{"compound": "CC(=O)c1ccc(NC(=O)c2ccc(CNc3c(N4CCOCC4)c(=O)c3=O)cc2)cc1", "IC90": "> 100 µM (active)"}
{"compound": "O=C(C1CCC(CNc2c(N3CCCCC3)c(=O)c2=O)CC1)N1CCCCC1", "note": "(centres undefined)", "IC90": "> 83.3 µM (active)"}
{"compound": "CC(C)CCNC(=O)CSc1nc2c(c(=O)[nH]1)CCCCC2", "IC90": "> 100 µM (active)"}
{"compound": "CC1CCCN(C(=O)C2CCC(CNc3c(N4CCCCC4)c(=O)c3=O)CC2)C1", "note": "(centres undefined)", "IC90": "> 100 µM (active)"}
{"compound": "CCOC(=O)N1CCC(/N=c2\\c(O)c(O)\\c2=N/c2cccc(CC)c2)CC1", "IC90": "> 59.3 µM (active)"}
{"compound": "CC1CCN(C(=O)c2ccc(CNc3c(N4CCCC4)c(=O)c3=O)cc2)CC1", "IC90": "> 100 µM (active)"}
{"compound": "O=C(c1ccc(CNc2c(N3CCOCC3)c(=O)c2=O)cc1)N1CCC(c2ccccc2)CC1", "IC90": "> 68.9 µM (active)"}
{"compound": "O=C(c1ccc(CNc2c(N3CCCC3)c(=O)c2=O)cc1)N1CCc2ccccc2C1", "IC90": "> 100 µM (active)"}
{"compound": "CC(C)OC(=O)CSc1ncnc2c1cnn2-c1ccccc1", "IC90": "> 100 µM (active)"}
{"compound": "COc1ccc(N2CCN(C(=O)c3ccc(CNc4c(N5CCOCC5)c(=O)c4=O)cc3)CC2)cc1", "IC90": "> 100 µM (active)"}
{"compound": "O=C(c1ccc(CNc2c(N3CCOCC3)c(=O)c2=O)cc1)N1CCN(c2ccccc2)CC1", "IC90": "> 53.1 µM (active)"}
{"compound": "O=C(NCCc1ccc(Cl)cc1)C1CCC(CNc2c(N3CCCCC3)c(=O)c2=O)CC1", "note": "(centres undefined)", "IC90": "> 83.3 µM (active)"}
{"compound": "CC1CC(C)CN(C(=O)C2CCC(CNc3c(N4CCCCC4)c(=O)c3=O)CC2)C1", "note": "(centres undefined)", "IC90": "> 75 µM (active) and > 100 µM (active)"}
{"compound": "O=C(c1ccc(CNc2c(N3CCCC3)c(=O)c2=O)cc1)N1CCN(c2ccccc2)CC1", "IC90": "> 100 µM (active)"}
{"compound": "O=C(c1ccc(CNc2c(N3CCCC3)c(=O)c2=O)cc1)N1CCC(c2ccccc2)CC1", "IC90": "> 100 µM (active)"}
{"compound": "CC1CC(C)CN(C(=O)c2ccc(CNc3c(N4CCCC4)c(=O)c3=O)cc2)C1", "note": "(centres undefined)", "IC90": "> 100 µM (active)"}
{"compound": "CC1CCCN(C(=O)c2ccc(CNc3c(N4CCCCC4)c(=O)c3=O)cc2)C1", "note": "(centres undefined)", "IC90": "> 100 µM (active)"}
